About 320 (15%) of roughly 2,100 compounds were called active. Not shown: some 52% with an inconclusive outcome. Calls follow the shape of the dose curve; as a rule, active = well fitted cell-killing curve with a large enough effect; inconclusive = small, poorly fitted or top-dose-only effect, or effect the other way; inactive = flat fitted curve, though single readings scatter. Some of the results follow. Where a call stands in place of a potency, no number is given.

Here are results for 64 molecules from PubChem BioAssay AID1745849 (National Center for Advancing Translational Sciences (NCATS), 2022).
Potency is read from the fitted curve at half-maximal effect.

The experiment in a line: Viability Counterscreen for CMV-Luciferase Assay of Inhibitors of ATXN expression. Also: nearly all actives have a fitted effect of over 55% in size. Particulars: HEK-293 CMV-luciferase cells viability, protease fluorescence, 24 h. The procedure, abridged:
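Cells: HEK-293/CMV-luc in phenol-red-free DMEM, 2 hr settle. Cpd dose, 24 hr, 37 °C, 5% CO2. Viability: Gly-Phe-AFC 25 uM final, 30 min, fluor. Then SteadyGlo, 5 min RT, lumin.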
Take `Cc1ccc(NC(=O)CN2C(=O)c3ccccc3S2(=O)=O)cc1C`: the Potency result is “inactive”.

On to `CCOc1ccc(CCNC(=O)c2ccc(OCc3c(C)noc3C)cc2)cc1OCC`, for which the Potency result was “inactive”.

On to `COc1ccc(OCc2cccc(C(=O)Nn3cc([N+](=O)[O-])cn3)c2)cc1`, for which the Potency result is “inactive”.

As to `COc1ccc(C(=O)NNC(=S)NC(=O)C(C)(C)C)cc1`, the Potency was 25.1 µM (active).

`O=C(CC1NCCc2ccccc21)Nc1ccc(Cl)cc1` (centres undefined): the Potency entry is “inactive”.

In the case of `OC(c1cc(F)cc(Cl)c1)c1ncc(-c2cccc(C(F)(F)F)c2)[nH]1` (centres undefined), the Potency result was “inactive”.

Turning to `C/C(=N\Nc1cc(N2CCOCC2)nc(C)n1)c1cccc([N+](=O)[O-])c1`, the Potency entry was “inactive”.

Regarding `CC(C)(C)OC(=O)CNC(=O)c1[nH]cnc1C(=O)Nc1ccc(CNC(=O)OC(C)(C)C)cc1`, the Potency entry was “inactive”.

For the molecule `Cc1nc(N=C(N)N)nc2c(C)cccc12`, the Potency is 8.91 µM (active).

Take `COc1cccc(/C=N/Nc2nc3ccccc3n3cnnc23)c1O`: the Potency entry is “inactive”.

As for `O=[N+]([O-])c1c(Nc2ccccn2)cc(Cl)c2nonc12`, the Potency is 11.2 µM (active).

On to `Cc1ccc(NC(=O)C2CCN(S(=O)(=O)c3ccc(N4CCCC4=O)cc3)CC2)cc1Cl`, for which the Potency result was “inactive”.

On to `O=C1C=C(NCCc2cc(Br)c(O)c(Br)c2)C(=O)c2ncccc21`, for which the Potency was 8.91 µM (active).

Regarding `CC[C@H]1CN2CCc3cc(OC)c(OC)cc3C2C[C@@H]1C[C@H]1NCCc2cc(OC)c(OC)cc21` (some centres undefined), the Potency was 0.316 µM (active).

For the molecule `CC(C)COCc1ccc(O)c2ncccc12`, the Potency entry was “inactive”.

Take `O=C(N/N=C/c1cc(Cl)ccc1O)c1cccnc1`: the Potency result is “inactive”.

As to `Cc1cc(C)nc(NNS(=O)(=O)c2ccc(F)c(Cl)c2)n1`, the Potency entry is “inactive”.

On to `Nc1nc(NCCCN2CCOCC2)nc(Nc2cccc(Cl)c2)c1[N+](=O)[O-]`, for which the Potency entry is “inactive”.

`NS(=O)(=O)c1ccc(N2N=C(c3ccccc3)CC2c2ccc(F)cc2)cc1` (centres undefined): the Potency result was “inactive”.

In the case of `CCCCn1c2ccc(F)cc2c2nnc(NN)nc21`, the Potency was 14.1 µM (active).

Turning to `Cc1cc(C)nc(/N=C(\N)Nc2ccc(C(C)C)cc2)n1`, the Potency entry is “inactive”.

Consider `COc1ccc(CC(N)c2csc(NC(=O)c3cc(C(C)(C)C)nn3Cc3ccccc3)n2)cc1` (centres undefined), for which the Potency result is “inactive”.

In the case of `Cc1ccc(NC(=O)c2ccc(-c3nn(C)c(=O)c4ccccc34)cc2)cc1`, the Potency result was “inactive”.

In the case of `CC(=O)c1c(C)[nH]c(C(=O)Nc2nc(-c3ccc(-c4ccccc4)cc3)cs2)c1C`, the Potency was 11.2 µM (active).

In the case of `CCn1c2ccccc2c2cc(NC(=O)COC(=O)C3CCC(=O)N3)ccc21` (centres undefined), the Potency entry was “inactive”.

On to `CN(C)CCCNC(=O)/C=C/c1ccc(OCc2c(F)cccc2Cl)cc1`, for which the Potency entry is “inactive”.

Regarding `Cc1ccc(Cl)cc1-c1ccc(C=Nc2ccc(N3CCOCC3)cc2)o1`, the Potency entry was “inactive”.

As to `COc1ccc(CC(N)c2csc(Nc3ccc(C(=O)c4ccccc4)cc3)n2)cc1` (centres undefined), the Potency entry was “inactive”.

In the case of `CCCC1CCC(c2ccc(C(=O)NN)cc2)CC1` (centres undefined), the Potency entry was “inactive”.

As for `CCOC(=O)c1c(C)nn(-c2ccc(NC(=O)/C=C/C(=O)O)cc2)c1C`, the Potency result was “inactive”.

`COc1cccc(CC(=O)Nc2nc(-c3ccc(OC)c(OC)c3)cs2)c1`: the Potency is 28.2 µM (active).

Regarding `CCCCCn1c(=O)c2ccccc2n2c(CCl)nnc12`, the Potency was 14.1 µM (active).

Regarding `COc1ccc(/C=N/Nc2cc(N3CCCC3)nc(N3CCCC3)n2)cc1`, the Potency is 2.82 µM (active).

For `Cc1cc(Br)ccc1NC(=O)c1cnc(N2CCN(c3ccccn3)CC2)c2ccccc12`, the Potency result is “inactive”.

As to `CCN1C(=O)C(CC(=O)Nc2ccc(OC)cc2)N(CCc2ccc(F)cc2)C1=S` (centres undefined), the Potency entry is “inactive”.

With `O=C(Nc1ccc(N2CCN(C(=O)c3ccccc3)CC2)c(Cl)c1)c1ccc(Br)o1`, the Potency result is “inactive”.

Consider `C=CCn1c(C)c(/C=C/c2cc[n+](C)cc2)c2ccccc21`, for which the Potency entry was “inactive”.

With `COc1ccc(C(=O)N/N=C/c2ccc(N(C)c3ccccc3)cc2)cc1`, the Potency entry was “inactive”.

For the molecule `Cc1cc(C(=O)CN2C(=O)c3ccccc3S2(=O)=O)c(C)n1CC1CCCO1` (centres undefined), the Potency entry is “inactive”.

For `O=C(CN1C(=O)c2ccccc2S1(=O)=O)N1CCc2ccccc21`, the Potency result is “inactive”.

For the molecule `CCN1CCN(c2cc(C(C)C)nc3c(-c4ccccc4)c(C)nn23)CC1`, the Potency entry was “inactive”.

With `N#C/C(=N\Nc1cccc([N+](=O)[O-])c1)C(=O)c1ccc(Br)cc1`, the Potency is 2.24 µM (active).

Consider `CC(=O)c1cccc(NC(=O)c2cccc3c(-c4cccc(C(N)=O)c4)coc23)c1`, for which the Potency was 11.2 µM (active).

With `CCCc1cc(=O)[nH]c(-n2[nH]c3c(c2=O)CCCC3)n1`, the Potency is 22.4 µM (active).

In the case of `O=[N+]([O-])c1ccc(NC(c2ccccc2)c2ccc3cccnc3c2O)cc1` (centres undefined), the Potency is 11.2 µM (active).

`CN(C)c1ccc(C(=O)N/N=C/c2cc(Br)cc(Br)c2O)cc1`: the Potency result was “inactive”.

Regarding `COc1cc2c(C(=O)N3CCOCC3)c(CSc3ccccc3)n(C)c2cc1Br`, the Potency result was “inactive”.

For the molecule `CN(C)c1nc(N/N=C/c2c[nH]c3ccccc23)nc(N2CCOCC2)n1`, the Potency result is “inactive”.

`CCc1nc2ccccc2c(C(=O)OCC(=O)Nc2ccc(NC(C)=O)cc2)c1C`: the Potency result is “inactive”.

For `CCOC(=O)C(C(C)=O)c1c(Br)c(O)c(O)c2c(C(=O)c3ccc(C)cc3)coc12` (centres undefined), the Potency was 10 µM (active).

`CCOC(=O)[C@H]1[C@H]2COc3ccc(OC)cc3[C@@H]2N2C(=O)c3cc(OC)c(OC)cc3NC(=O)[C@@]12C`: the Potency entry was “inactive”.

For the molecule `CCCc1cnc(NCCNCC(O)COc2ccc(Cl)c(Cl)c2)nc1` (centres undefined), the Potency was 28.2 µM (active).

With `CCc1ccc(C(=O)NNC(=O)C2CCN(c3ncnc4sc(C)c(C)c34)CC2)cc1`, the Potency result is “inactive”.

Turning to `Cc1ccc2c(c1)-c1c(cnn1CC(=O)N1CCCN(Cc3ccccc3F)C1)CO2`, the Potency result was “inactive”.

Regarding `CC(C)(C)c1ccc(Oc2ccc(N)cn2)cc1`, the Potency result was “inactive”.

In the case of `CC(=O)c1cccc(NC(=O)C2Cc3c(-c4cccc(C(C)=O)c4)ccnc3O2)c1` (centres undefined), the Potency result was “inactive”.

On to `CC(=O)NC(c1ccco1)c1cc(Cl)c2cccnc2c1O` (centres undefined), for which the Potency result is “inactive”.

With `Cc1ccc(S(=O)(=O)N2CCc3ccccc3CC2)cc1`, the Potency result was “inactive”.

On to `COc1ccc(-c2c[n+]3c(n2-c2ccc(C)cc2)CCCCC3)cc1`, for which the Potency is 12.6 µM (active).

Turning to `COC(=O)COc1ccc(-c2nccc(-c3ccccn3)n2)cc1`, the Potency entry is “inactive”.

Take `O=C(c1ccc(S(=O)(=O)c2cccc(Cl)c2)c([N+](=O)[O-])c1)N1CCN(Cc2ccccc2)CC1`: the Potency is 15.8 µM (active).

On to `CCN(CC)CCNc1ccc(CO)c2sc3ccccc3c(=O)c12`, for which the Potency was 25.1 µM (active).

On to `CCN(c1ccccc1)S(=O)(=O)c1ccc(C(=O)N(CCCN(C)C)c2nc3c(C)cccc3s2)cc1`, for which the Potency was 28.2 µM (active).

With `CCN(CC)C(=O)c1cccc(-c2csc(C(C)(O)c3cccc(F)c3)n2)c1` (centres undefined), the Potency result is “inactive”.
